Source: PubChem BioAssay (EPA / NIEHS)
Inconclusive results are not listed. Activity calls are given as the source filed them. How the source made its calls, unless noted: active means hit-call score of the fitted dose curve at least 0.9, where 1 is the maximum; inconclusive means response in the unintended direction; inactive means score below 0.9.

Legend:
[1] = molecular target: Oxysterols receptor LXR-alpha (Homo sapiens) (UniProt Q13133); experiment: ATG_LXRa_TRANS: Attagene TRANS-FACTORIAL HepG2 Assay for human Liver X Receptor alpha (LXRa) (AID 2282980); conditions: HepG2 Attagene TRANS reporter, LXRa transactivation
Chain of Oxysterols receptor LXR-alpha (Homo sapiens) (Q13133 whole entry, looked up, the tested form may be a part): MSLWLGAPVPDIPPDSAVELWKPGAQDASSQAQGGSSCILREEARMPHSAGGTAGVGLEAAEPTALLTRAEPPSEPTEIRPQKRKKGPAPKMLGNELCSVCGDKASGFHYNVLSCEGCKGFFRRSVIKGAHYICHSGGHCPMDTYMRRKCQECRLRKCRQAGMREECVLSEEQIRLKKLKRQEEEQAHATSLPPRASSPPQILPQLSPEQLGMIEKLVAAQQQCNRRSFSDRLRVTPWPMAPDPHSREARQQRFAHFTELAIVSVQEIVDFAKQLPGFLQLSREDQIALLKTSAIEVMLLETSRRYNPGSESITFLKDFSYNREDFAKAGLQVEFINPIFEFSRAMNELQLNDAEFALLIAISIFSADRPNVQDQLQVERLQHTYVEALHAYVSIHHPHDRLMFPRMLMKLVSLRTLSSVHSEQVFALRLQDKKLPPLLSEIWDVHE
Method in brief: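 Read-out: reporter transcript levels by RT-PCR plus capillary electrophoresis, fluorescence intensity. Transiently transfected HepG2, exogenous NR-GAL4 chimera, GAL4-UAS reporters; 24 h compound exposure. Activity = increase over DMSO negative control.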

[2] = molecular target: Hepatocyte nuclear factor 4-alpha (Homo sapiens) (UniProt P41235); experiment: ATG_HNF4a_TRANS: Attagene TRANS-FACTORIAL HepG2 Assay for human Hepatocyte Nuclear Factor 4 alpha (HNF4a) (AID 2282982); conditions: HepG2 HNF4a transactivation reporter, mRNA readout
Chain of Hepatocyte nuclear factor 4-alpha (Homo sapiens) (P41235 whole entry, looked up, the tested form may be a part): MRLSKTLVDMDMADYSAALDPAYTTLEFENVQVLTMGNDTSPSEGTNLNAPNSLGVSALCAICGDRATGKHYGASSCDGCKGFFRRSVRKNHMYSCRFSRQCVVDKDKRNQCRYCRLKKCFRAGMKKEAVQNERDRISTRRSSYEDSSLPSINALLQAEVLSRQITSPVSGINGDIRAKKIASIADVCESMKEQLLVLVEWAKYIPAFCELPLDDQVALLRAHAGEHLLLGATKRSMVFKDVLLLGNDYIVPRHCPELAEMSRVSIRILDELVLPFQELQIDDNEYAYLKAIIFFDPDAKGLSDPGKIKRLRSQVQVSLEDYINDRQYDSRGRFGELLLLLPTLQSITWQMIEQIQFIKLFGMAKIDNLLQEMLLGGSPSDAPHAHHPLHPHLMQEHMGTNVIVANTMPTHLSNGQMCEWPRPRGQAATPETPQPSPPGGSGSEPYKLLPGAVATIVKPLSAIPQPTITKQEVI
Method in brief: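 Gain-of-signal mRNA induction, relative to DMSO vehicle, was read after 24 h compound treatment of HepG2 cells bearing transfected GAL4-UAS reporters. Detection used RT-PCR, 6-FAM primer extension and capillary electrophoresis.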

[3] = ATG_M_06_TRANS: Attagene TRANS-FACTORIAL HepG2 Assay for M06 Transcription Factor (Internal Marker) (AID 2282983); conditions: HepG2 Attagene TRANS M06 internal marker reporter
Method in brief: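 After a 24 h chemical treatment of transfected HepG2, RNA underwent DNase I treatment, reverse transcription and reporter-specific PCR; labelled, HpaI-digested products were sized by capillary electrophoresis. Signal increase relative to DMSO defined activity.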

[4] = molecular target: Nuclear receptor subfamily 4 group A member 2 (Homo sapiens) (UniProt P43354); experiment: ATG_NURR1_TRANS: Attagene TRANS-FACTORIAL HepG2 Assay for human Nuclear Receptor Related Protein 1 (NURR1) (AID 2282985); conditions: HepG2 Attagene TRANS reporter, mRNA readout
Chain of Nuclear receptor subfamily 4 group A member 2 (Homo sapiens) (P43354 whole entry, looked up): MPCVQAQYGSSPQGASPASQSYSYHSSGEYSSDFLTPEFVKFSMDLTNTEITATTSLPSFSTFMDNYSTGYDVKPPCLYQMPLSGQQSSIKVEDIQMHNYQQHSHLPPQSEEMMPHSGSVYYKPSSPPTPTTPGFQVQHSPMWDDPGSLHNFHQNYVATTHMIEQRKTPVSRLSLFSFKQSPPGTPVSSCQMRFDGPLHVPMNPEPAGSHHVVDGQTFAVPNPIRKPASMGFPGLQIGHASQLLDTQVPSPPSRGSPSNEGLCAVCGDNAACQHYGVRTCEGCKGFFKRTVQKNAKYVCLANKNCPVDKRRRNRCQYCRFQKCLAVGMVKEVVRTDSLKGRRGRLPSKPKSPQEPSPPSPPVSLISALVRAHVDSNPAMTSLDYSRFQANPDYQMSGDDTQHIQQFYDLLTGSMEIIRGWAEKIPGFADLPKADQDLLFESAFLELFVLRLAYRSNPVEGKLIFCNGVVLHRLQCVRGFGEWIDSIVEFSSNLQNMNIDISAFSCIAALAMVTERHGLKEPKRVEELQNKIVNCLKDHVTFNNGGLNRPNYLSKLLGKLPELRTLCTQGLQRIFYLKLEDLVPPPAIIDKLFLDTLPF
Method in brief: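 HepG2 / transient MRTU transfection / 24 h compound exposure / RT-PCR + CE fluorescence of reporter mRNA / gain-of-signal vs DMSO.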

[5] = molecular target: Oxysterols receptor LXR-beta (Homo sapiens) (UniProt P55055); experiment: ATG_LXRb_TRANS: Attagene TRANS-FACTORIAL HepG2 Assay for human Liver X Receptor beta (LXRb) (AID 2282981); conditions: HepG2 Attagene TRANS GAL4-LXRb reporter, mRNA
Chain of Oxysterols receptor LXR-beta (Homo sapiens) (P55055 whole entry, looked up, the tested form may be a part): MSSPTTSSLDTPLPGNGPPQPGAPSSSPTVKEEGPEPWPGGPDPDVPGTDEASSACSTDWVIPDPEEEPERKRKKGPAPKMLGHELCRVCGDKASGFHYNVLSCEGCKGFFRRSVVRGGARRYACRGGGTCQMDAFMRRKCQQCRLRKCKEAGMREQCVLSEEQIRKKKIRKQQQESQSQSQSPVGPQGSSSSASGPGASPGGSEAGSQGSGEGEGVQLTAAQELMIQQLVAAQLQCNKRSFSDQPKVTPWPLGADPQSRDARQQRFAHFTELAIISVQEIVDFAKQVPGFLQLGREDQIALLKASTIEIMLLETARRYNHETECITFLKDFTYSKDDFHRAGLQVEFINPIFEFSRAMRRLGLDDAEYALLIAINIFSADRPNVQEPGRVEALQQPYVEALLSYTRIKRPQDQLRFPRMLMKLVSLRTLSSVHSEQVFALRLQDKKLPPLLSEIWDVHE
Method in brief: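 Gain-of-signal mRNA reporter endpoint, DMSO as negative control. Transiently transfected HepG2 cells carrying the NR-Gal4 chimera and GAL4-UAS reporter units were treated 24 h; transcripts quantified by RT-PCR and capillary electrophoresis fluorescence.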

[6] = ATG_M_32_TRANS: Attagene TRANS-FACTORIAL HepG2 Assay for M32 Transcription Factor (Internal Marker) (AID 2282984); conditions: HepG2 Attagene TRANS M32 internal marker reporter;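 further: transcript level of a background control reporter unit measured by RT-PCR and capillary electrophoresis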
Method in brief: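 Capillary electrophoresis of 6-FAM-labelled reporter fragments gives the signal; data fitted for gain over DMSO negative control. Source: HepG2 cells bearing transient multiple reporter transcription units, 24 h exposure.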

[7] = molecular target: Transcriptional activator Myb (Homo sapiens) (UniProt P10242); experiment: ATG_Myb_CIS: Attagene CIS-FACTORIAL HepG2 Assay for human Myeloblastosis (Myb) Proto-Oncogene Transcription Factor (AID 2282986; active means hit-call score of the fitted dose curve at least 0.9, where 1 is the maximum; inactive means score below 0.9); conditions: HepG2 Attagene CIS-FACTORIAL Myb reporter transcription; actives raise or lower the signal
Chain of Transcriptional activator Myb (Homo sapiens) (P10242 whole entry, looked up): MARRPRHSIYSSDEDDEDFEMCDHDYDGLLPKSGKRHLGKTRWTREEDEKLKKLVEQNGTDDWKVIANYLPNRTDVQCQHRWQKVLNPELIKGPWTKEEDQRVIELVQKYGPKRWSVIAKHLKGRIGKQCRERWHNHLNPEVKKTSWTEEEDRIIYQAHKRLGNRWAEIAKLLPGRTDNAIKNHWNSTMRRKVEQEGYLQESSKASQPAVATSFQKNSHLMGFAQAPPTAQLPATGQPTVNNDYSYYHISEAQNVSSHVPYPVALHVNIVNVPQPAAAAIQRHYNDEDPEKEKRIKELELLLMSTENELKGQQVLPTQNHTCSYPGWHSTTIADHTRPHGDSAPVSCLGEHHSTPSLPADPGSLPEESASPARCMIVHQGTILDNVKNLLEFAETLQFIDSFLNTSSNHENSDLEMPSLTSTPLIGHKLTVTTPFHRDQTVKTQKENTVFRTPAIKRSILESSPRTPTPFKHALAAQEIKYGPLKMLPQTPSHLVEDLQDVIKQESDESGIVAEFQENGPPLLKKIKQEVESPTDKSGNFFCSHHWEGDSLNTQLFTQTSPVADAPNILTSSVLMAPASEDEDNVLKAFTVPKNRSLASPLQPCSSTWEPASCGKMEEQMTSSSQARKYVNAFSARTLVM
Method in brief: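 After 24 h of compound dosing, total RNA from transfected HepG2 cells is reverse-transcribed and the reporter sequences amplified, labeled and separated by capillary electrophoresis. Values come from bidirectional fitting against DMSO.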

[8] = molecular target: Bile acid receptor (Homo sapiens) (UniProt Q96RI1); experiment: ATG_FXR_TRANS: Attagene TRANS-FACTORIAL HepG2 Assay for Farnesoid X Receptor (FXR) (AID 2282979); conditions: HepG2 Attagene TRANS FXR-GAL4 reporter transcription;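 further: hits raise reporter mRNA above DMSO so AC50 marks FXR activation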
Chain of Bile acid receptor (Homo sapiens) (Q96RI1 whole entry, looked up, the tested form may be a part): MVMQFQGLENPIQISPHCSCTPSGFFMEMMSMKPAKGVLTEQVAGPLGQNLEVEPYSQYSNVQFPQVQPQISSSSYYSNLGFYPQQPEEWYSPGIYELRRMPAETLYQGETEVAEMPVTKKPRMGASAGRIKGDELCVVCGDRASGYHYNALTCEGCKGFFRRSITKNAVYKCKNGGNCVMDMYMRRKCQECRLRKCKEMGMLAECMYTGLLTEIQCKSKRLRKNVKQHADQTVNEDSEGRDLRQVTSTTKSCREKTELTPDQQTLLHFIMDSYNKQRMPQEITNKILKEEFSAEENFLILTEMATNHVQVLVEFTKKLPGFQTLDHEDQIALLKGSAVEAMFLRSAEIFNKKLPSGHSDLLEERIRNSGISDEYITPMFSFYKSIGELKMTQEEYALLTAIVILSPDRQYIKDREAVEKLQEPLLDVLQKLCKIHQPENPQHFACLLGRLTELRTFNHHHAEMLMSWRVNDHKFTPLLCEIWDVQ
Method in brief: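 Read-out: fluorescent reporter transcripts quantified by capillary electrophoresis after RT-PCR of total RNA. Source cells were HepG2 transiently carrying chimeric NR-GAL4 plus GAL4-UAS reporter units, dosed 24 h. Activity fitted upward relative to DMSO baseline.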

[9] = molecular target: Glucocorticoid receptor (Homo sapiens) (UniProt P04150); experiment: ATG_GR_TRANS: Attagene TRANS-FACTORIAL HepG2 Assay for human Glucocorticoid Receptor (GR) (AID 2282978); conditions: HepG2 Attagene TRANS GR reporter, mRNA transcription;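 further: activators score as hits since higher reporter transcript over DMSO is fitted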
Chain of Glucocorticoid receptor (Homo sapiens) (P04150 whole entry, looked up): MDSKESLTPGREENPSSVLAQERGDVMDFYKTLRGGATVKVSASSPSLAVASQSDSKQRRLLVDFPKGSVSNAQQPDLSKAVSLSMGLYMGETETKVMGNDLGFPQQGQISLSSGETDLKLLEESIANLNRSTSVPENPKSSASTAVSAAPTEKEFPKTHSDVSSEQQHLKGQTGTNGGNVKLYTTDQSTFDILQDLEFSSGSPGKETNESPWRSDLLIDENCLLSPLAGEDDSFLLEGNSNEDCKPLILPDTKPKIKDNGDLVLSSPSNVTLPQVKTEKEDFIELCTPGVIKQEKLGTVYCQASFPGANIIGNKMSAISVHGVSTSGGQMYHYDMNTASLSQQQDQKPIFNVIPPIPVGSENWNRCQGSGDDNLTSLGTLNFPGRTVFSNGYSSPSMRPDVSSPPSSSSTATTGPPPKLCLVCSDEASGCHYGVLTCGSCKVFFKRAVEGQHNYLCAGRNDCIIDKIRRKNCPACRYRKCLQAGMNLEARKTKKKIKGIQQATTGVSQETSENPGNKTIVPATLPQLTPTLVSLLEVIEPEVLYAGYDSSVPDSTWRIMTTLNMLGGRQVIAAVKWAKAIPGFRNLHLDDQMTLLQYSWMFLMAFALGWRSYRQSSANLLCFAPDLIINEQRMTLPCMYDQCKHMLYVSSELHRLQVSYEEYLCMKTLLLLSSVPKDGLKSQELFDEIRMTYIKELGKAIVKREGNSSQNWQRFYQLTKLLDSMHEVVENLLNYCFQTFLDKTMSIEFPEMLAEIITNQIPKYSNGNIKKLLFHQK
Method in brief: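 After 24 h incubation with test chemical, transfected HepG2 cells were lysed for RNA; reporter cDNA was amplified, FAM-labelled, HpaI-digested and sized on a capillary analyser. Signal gain relative to DMSO was scored.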

Measured: AC50

C[C@]12C=CC(=O)C=C1CC[C@H]1[C@@H]3C[C@@H](O)[C@](O)(C(=O)CO)[C@@]3(C)C[C@H](O)[C@@]12F
inactive: [1] | [2] | [3] | [4]

NCC(F)(F)C(F)(F)C(F)(F)C(F)(F)F
not listed: [5] | [7] | [9]
inactive: all other assays above

COS(C)(=O)=O
inactive: [1] | [2] | [3] | [7]

CCCCCCCCCCCCCCCCOS(=O)(=O)O
inactive: [8] | [5] | [6] | [4] | [7]

Cc1ccc(S(=O)(=O)NC(=O)NN2CCCCCC2)cc1
not listed: [2] | [8] | [9]
inactive: all other assays above

Cn1c(=O)c2[nH]cnc2n(C)c1=O
inactive: [8] | [2] | [6] | [4]

COCc1nnc(-c2ccc[n+]([O-])c2)n1-c1c(Cl)c(Cl)cc2[nH]c(=O)c(=O)[nH]c12
inactive: [8] | [2] | [3] | [7]

CCCCCCCC1CCC(=O)O1 (configuration not stated)
inactive: [8] | [6] | [7]

CCCCCCCCCC
inactive: [8] | [2] | [4] | [7]

O=C(O)[C@H](O)[C@@H](O)C(=O)O
not listed: [2] | [4] | [6]
inactive: all other assays above

COc1cc2c(c(OC)c1OC)-c1ccc(OC)c(=O)cc1[C@@H](NC(C)=O)CC2
inactive: [8] | [1] | [5] | [3] | [7]

NC(=O)N(O)[C@@H]1COc2cc(OCc3ccccc3)ccc21
not listed: [4] | [9]
inactive: all other assays above

COc1cc(C(C)C)c2c(c1)S(=O)(=O)N(COc1cc(=O)n3cccc(OCCN4CCCCC4)c3n1)C2=O
active: [8] 4.68 µM
inactive: [2] | [6] | [4] | [7]

c1ccc2c(c1)-c1cccc3c1c-2cc1ccccc13
not listed: [7] | [8] | [9]
inactive: all other assays above

Cc1ncc([C@@H](CCCCCCc2ccc3c(n2)NCCC3)CC(=O)O)cn1
not listed: [3] | [9]
inactive: all other assays above

O=C(O)c1ccc2c(c1)nc(C(=O)NC1CCN(C3CC3)CC1)n2Cc1cc(-c2ccc(Cl)s2)on1
inactive: [8] | [2] | [3] | [4]

CCCCCOC(C)=O
inactive: [9] | [3] | [6] | [4] | [7]

CCc1ccc(O)c(C(C)(C)C)c1
active: [4] 53.4 µM
inactive: [1] | [6] | [7]

C=CCc1cc(S(=O)(=O)c2ccc(O)c(CC=C)c2)ccc1O
inactive: [8] | [3] | [6] | [7]

CCN(CC)C(=S)SSC(=S)N(CC)CC
inactive: [8] | [3] | [6]

CC(C)CCCCCCOC(=O)C1CCCCC1C(=O)OCCCCCCC(C)C (configuration not stated)
inactive: [8] | [5] | [3] | [4] | [7]

OCC(CO)(CO)CO
inactive: [1] | [5] | [2] | [3] | [4]

CCCCCCCCN(C)C
inactive: [9] | [5] | [3] | [4]

c1ccc2ncccc2c1
not listed: [8] | [9]
inactive: all other assays above

O=C(O)c1cccc(C(=O)O)c1
inactive: [8] | [5] | [2] | [6]

Nc1ccn([C@@H]2O[C@H](CO)[C@@H](O)[C@@H]2O)c(=O)n1
inactive: [1] | [5] | [7]

CCCCCCCC/C=C\CCCCCCCC(=O)OC[C@@H](O)[C@H]1OC[C@H](O)[C@H]1O
inactive: [5] | [2] | [6] | [4]

C=CN1CCCC1=O
inactive: [5] | [3] | [4] | [7]

CC1(C)C(=O)N(Cl)C(=O)N1Cl
inactive: [2]

CCCCCCCCCCCCCCO
inactive: [5] | [6]

CCCCN1C(=O)[C@@H]([C@H](O)C2CCCCC2)NC(=O)C12CCN(Cc1ccc(Oc3ccc(C(=O)O)cc3)cc1)CC2
inactive: [3] | [6] | [7]

NC(=O)N1c2ccccc2C=Cc2ccccc21
inactive: [5] | [3] | [6]

CC(C)CC(C)O (configuration not stated)
inactive: [2] | [7]

CCCC(CCC)C(=O)O
inactive: [3] | [6] | [4]

OC[C@H]1O[C@@H]2O[C@H]3[C@H](O)[C@@H](O)[C@@H](O[C@H]4[C@H](O)[C@@H](O)[C@@H](O[C@H]5[C@H](O)[C@@H](O)[C@@H](O[C@H]6[C@H](O)[C@@H](O)[C@@H](O[C@H]7[C@H](O)[C@@H](O)[C@@H](O[C@H]1[C@H](O)[C@H]2O)O[C@@H]7CO)O[C@@H]6CO)O[C@@H]5CO)O[C@@H]4CO)O[C@@H]3CO
inactive: [3] | [4]

OC(CCl)CCl
inactive: [5] | [2] | [3] | [6] | [7]

CCOC(N)=O
inactive: [3] | [6] | [7]

NC(N)=O
inactive: [5] | [2] | [6] | [4] | [7]

O=C1CN(N=Cc2ccc([N+](=O)[O-])o2)C(=O)N1
inactive: [3] | [6] | [7]
